TTR transcr act = TTR transcription activators in neuroblastoma reporter cells, primary screen, cell-based, luminescence, SH-SY5Y, TTR promoter Gaussia luciferase; 100% = recombinant luciferase protein wells; activation, % at 16.7 µM; 92,000 tested, 1.3% active; AID 1117267, 2014;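 active means activation above the mean of all tested compounds plus 3 SD, cut at about 9.5% in these data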;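 further: cells exposed to compounds for one day before reading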
TTR inh HuH7 = TTR promoter reporter inhibitors in hepatoma cells, counter-screen for TTR transcription activator project, cell-based, luminescence, HuH7 hepatoma; inhibition, % at 16.7 µM; 1,100 tested, 4% active; AID 1117279, 2014; shares compounds with TTR transcr act; HuH7 TTR promoter-Gaussia luciferase reporter;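 active means average inhibition above the solvent-only control wells' mean plus 3 SD, cut at about 15% in these data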;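 further: inhibitors lower well luminescence so higher value means more inhibition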
TTR up confirm = TTR transcription activators, retest, confirmation, cell-based, luminescence, SH-SY5Y, triplicate | 1,100 tested, under 10 active | SHSY5Y TTR promoter Gaussia luciferase; 100% = purified Lucia enzyme wells, no cells | shares compounds with TTR transcr act | AID 1117280, 2014 | activation, % at 16.7 µM;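 active means mean activation above a set limit taken from the earlier primary screen, cut at about 11% in these data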
Each line names hits and unclear results; the compound was inactive in the other large screens (follow-up assays come after a bar, where shown). This excerpt belongs to a sample that is enriched for hits.

CCN1CCN(c2nc3ccccc3nc2NS(=O)(=O)c2ccc(NC(C)=O)cc2)CC1	TTR transcr act 12 | TTR inh HuH7 inactive | TTR up confirm inactive
CO[C@H]([C@H](C)/C=C/N(C)C=O)[C@@H](C)C(=O)CC[C@H](C)[C@H](O)[C@H](C)[C@H]1OC(=O)/C=C/C(C)=C/C[C@H](O)C[C@@H]2C=CC[C@@H](C[C@H](OC)[C@@]3(CO3)[C@@H](OC)C[C@@H](OC)[C@@H]1C)O2	none
N#Cc1cccc(NC(=O)CN2NS(=O)(=O)c3ccccc3C2=O)c1	TTR transcr act 10.8 | TTR inh HuH7 inactive | TTR up confirm inactive
Cc1ccnc(SCc2cc(=O)c(OC(=O)c3ccc([N+](=O)[O-])cc3)co2)n1	none
CC1=NN(Cc2ccccc2)C(=O)C1	none
Cc1cccc(C(=O)NC(=S)NC(C)c2ccccc2)c1 (configuration not stated)	none
COc1ccc(NC(=S)N(CCCN2CCCC2)Cc2cccn2Cc2ccc(Cl)cc2)cc1Cl	none
CC1(c2nnnn2-c2ccc3c(c2)OCCO3)CCC(=O)N1C1CC1 (configuration not stated)	none
COC(=O)[C@@]1(Cc2ccc(F)cc2)[C@H]2c3cc(C(=O)N4CCCC4)n(Cc4cc(F)cc5c4OCOC5)c3C[C@H]2CN1C(=O)c1ccccc1	none
COC(=O)[C@]12C[C@H](CC(=O)N3CCCC3)C(=O)N(Cc3ccco3)C1=C[C@H](C1CCCC1)O[C@@H]2C	none
Cc1cccc(NC(=O)C(C)Sc2nc3ccccc3c(=O)n2CCCN2CCOCC2)c1 (configuration not stated)	TTR transcr act 21 | TTR inh HuH7 inactive | TTR up confirm inactive
Cc1ccc(CN2CCCCC(NC(=O)c3ccc4ccccc4c3)C2=O)cc1 (configuration not stated)	none
Cc1cccc(OCC(=O)OCC(=O)c2c(N)n(C)c(=O)n(C)c2=O)c1C	none
CCN=C1SC(C(=O)Nc2cccc(C)c2)CC(=O)N1CC (configuration not stated)	none
NC(=O)C1CCN(c2nc(-c3ccc(OCc4ccccc4)cc3)cs2)CC1	none
CC(C(=O)Nc1ccc(S(=O)(=O)N2CCCC2)cc1)N(C)CC(=O)Nc1cccc(F)c1 (configuration not stated)	none
C[C@@H]1COc2cc(Br)ccc2S(=O)(=O)N1Cc1cn(CC2CCCCC2)nn1	none
COCCN(CC(=O)NCC1CCCO1)C(=O)CCC(=O)Nc1cc(C)ccn1 (configuration not stated)	none
CCCCCCCCCCCCC(=O)CCCCC(=O)O	none
COc1cc(-c2cc(C(=O)O)c3cc4c(cc3n2)OCCO4)cc(OC)c1OC	none
COc1ccc(NC(=O)N(C)C[C@H]2OCc3cnnn3CCCC(=O)N([C@@H](C)CO)C[C@H]2C)cc1	none
COc1ccc2c(c1)CSC(c1ccccc1)C2=O (configuration not stated)	none
O=C(CSC(=S)N1CCCC1)c1ccccc1	none
CCOc1ccc(C(=O)NCc2ccccc2OC)cc1	TTR transcr act 15.1 | TTR inh HuH7 inactive | TTR up confirm inactive
Nc1ccn(CC(=O)N[C@H](CO)Cc2c[nH]c3ccccc23)c(=O)n1	none
O=C1C(Cl)=C(O)C2(Cl)C(Cl)=C(Cl)C12Cl (configuration not stated)	none
COc1ccc(CN(CC2CCC(C(=O)O)CC2)C(=S)Nc2ccc(C)c(Cl)c2)cc1 (configuration not stated)	none
Cc1cccc(C)c1NC(=O)COC(=O)c1cc(=O)[nH]c2ccccc12	none
S=c1[nH]ncn1/N=C/c1ccccc1	TTR transcr act 18 | TTR inh HuH7 inactive | TTR up confirm inactive
CC(C)NC(=S)NC(=O)/C=C/c1cccc2ccccc12	TTR transcr act 17 | TTR inh HuH7 inactive | TTR up confirm inactive
COP(N)(=O)C(CC(C)C)NC(=O)OCc1ccccc1 (configuration not stated)	none
Cc1[nH]c2c(ccc3cccnc32)c1C	TTR transcr act 12 | TTR inh HuH7 inactive | TTR up confirm inactive
N#CN1CCC(NS(=O)(=O)c2cccc(C(F)(F)F)c2)CC1	none
O=C1N2CCc3ccccc3C2CS(=O)(=O)N1CCc1ccccc1 (configuration not stated)	none
O=c1[nH]c2ccccc2nc1N1CCOCC1	none
COc1ncnc2c1ncn2CCCNCCCN1CCCC1=O	TTR transcr act 15 | TTR inh HuH7 inactive | TTR up confirm inactive
CCC[C@H]1[C@@H](NC(=O)C2CCCCC2)CC[C@@]23CCCN2C(=O)CCC[C@@H]13	none
CCOC(=O)[C@]12CCCC=C1N(Cc1ccc(OC)cc1)C(=O)[C@@H]2CC(=O)NCC12CC3CC(CC(C3)C1)C2	none
